CHX counter = counter-screen for Shiga toxin inhibitors: cycloheximide protein synthesis inhibition. cell reporter, cycloheximide protein synthesis inhibition counterscreen. max response, %. 300,000 compounds, 12% hits; in the data active = max response mostly above about 13%, no sharp cut-off; inactive = mostly below about 14%; note: read at 38.3 µM for the half of the compounds with a filed dose; 0% is about no effect
RE007 growth inh = less growth of the S. pombe RE007 Vpr strain | Potency, µM (titrated, usually from 92.2 µM), inactives show top-dose activity change, negative = less growth, most hits filed as inhibitors | AID 651644 | 360,000 compounds, 0.21% hits | S. pombe RE007 Vpr strain, BacTiter-Glo ATP luminescence, 24 h; active = well fitted falling curve with a large enough effect; inconclusive = small, poorly fitted or top-dose-only effect; inactive = no such curve, though single readings can be large or run the other way; note: potency is the fitted concentration of half-maximal effect; % is set by controls: 0 for no effect and ±100 for the full control effect; nearly all actives have a fitted effect of over 50% in size
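Fission yeast strain RE007, carrying one chromosomally integrated HIV-1 vpr copy, was seeded at OD 0.01 in PMG+AL medium with 23 nL pinned compound. After 24 h at 30 °C and 99% humidity, viability was read by BacTiter-Glo luminescence.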
Tb PYK inh = T. brucei pyruvate kinase inhibition | Q57TT1 | TbPYK enzyme, Kinase-Glo Plus ATP luminescence, 45 min | Potency, µM (doses to about 76.8 µM), without a hit: top-dose activity, negative = inhibition, hits mostly inhibitors | 410,000 compounds, 0.12% hits | AID 624173; note: potency is the fitted concentration of half-maximal effect; % is set by controls: 0 for no effect and ±100 for the full control effect; nearly all actives have a fitted effect of over 50% in size
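Quantitative HTS: titrated library compounds versus trypanosomal pyruvate kinase in TEA buffer (pH 7.2) containing KCl, MgCl2, BSA and Tween-20. Reactions were initiated with ADP, 130 uM final. Kinase-Glo Plus luminescence was read after 45 min at RT.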
LmPK inh = blocks Leishmania mexicana pyruvate kinase activity. Potency, µM (highest dose often 57.5 µM), for the others: at the highest dose activity change, negative = inhibition, most hits filed as inhibitors. purified LmPK, Kinase-Glo ATP luminescence, 1 h. Q27686. 290,000 compounds, 0.37% hits. AID 1721; note: potency is the fitted concentration of half-maximal effect; % is set by controls: 0 for no effect and ±100 for the full control effect
Target sequence (Q27686 whole entry, looked up): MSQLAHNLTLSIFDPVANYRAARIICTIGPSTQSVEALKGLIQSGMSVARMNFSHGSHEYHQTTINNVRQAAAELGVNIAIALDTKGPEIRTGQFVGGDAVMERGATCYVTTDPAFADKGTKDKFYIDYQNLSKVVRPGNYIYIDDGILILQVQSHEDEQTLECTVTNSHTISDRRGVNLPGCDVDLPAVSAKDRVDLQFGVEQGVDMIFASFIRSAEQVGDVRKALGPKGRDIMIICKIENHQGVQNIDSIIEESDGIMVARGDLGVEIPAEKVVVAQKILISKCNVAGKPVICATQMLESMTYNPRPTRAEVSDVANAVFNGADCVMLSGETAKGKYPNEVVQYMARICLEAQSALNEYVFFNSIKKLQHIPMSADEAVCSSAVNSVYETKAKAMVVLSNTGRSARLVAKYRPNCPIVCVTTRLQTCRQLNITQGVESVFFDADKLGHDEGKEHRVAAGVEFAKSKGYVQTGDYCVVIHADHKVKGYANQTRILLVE
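Purified LmPK (0.1 nM) converted ADP (0.1 mM) to ATP with PEP (0.5 mM) in imidazole buffer pH 7.2 with KCl and MgCl2, 1 h at room temperature. ATP was read by Kinase-Glo luminescence; data normalized to uninhibited and no-enzyme controls.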
Shiga toxin inh = Shiga toxin inhibition; Vero cells, Shiga toxin protein synthesis inhibition reporter; inhibition, % at 38.7 µM; 290,000 compounds, 9.2% hits; in the data active = inhibition mostly above about 28%, no sharp cut-off; inactive = mostly below about 43%; note: 0% is about no effect
Giardia FBPA inh = blocks Giardia fructose-bisphosphate aldolase activity. A8B2U2. purified Giardia FBPA. Potency, µM (top dose mostly 59.6 µM), inactives show at the top dose activity, negative = inhibition, hits mostly inhibitors. 290,000 compounds, 0.71% hits; note: potency is the fitted concentration of half-maximal effect; % is set by controls: 0 for no effect and ±100 for the full control effect; nearly all actives have a fitted effect of over 55% in size
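40 nM FBPA preincubated 10 min at RT with compound (up to 57.5 uM final), then substrate plus GAPDH/TPI/NAD/arsenate coupling and diaphorase/resazurin added. Fluorescence read after 20 min at RT, 525/598 nm.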
* = called active by the depositor; ? = inconclusive; . = not tested or not shown; + = active, no number. This excerpt belongs to a sample that is enriched for hits. Unless noted, calls come from the whole dose curve; as a rule, active = well fitted curve in the direction sought with a large enough effect; inconclusive = small, poorly fitted or top-dose-only effect, or another doubt; inactive = no such curve, though single readings can be large; an effect the other way counts as inactive or inconclusive.

SMILES	CHX counter	RE007 growth inh	Tb PYK inh	LmPK inh	Shiga toxin inh	Giardia FBPA inh
COc1ccc(NC(=O)COC(=O)c2c(F)cccc2Cl)cc1OC	41*	.	.	2%	76*	1%
O=C(N/N=C/c1ccc(F)cc1)c1cc[n+]([O-])cc1	18*	-15%	-2%	-4%	61*	-15%
O=C(Nc1ccc(F)c([N+](=O)[O-])c1)c1ccc2c(c1)OCCO2	33*	7%	2%	7%	55*	-6%
COc1ccc(NC(=O)COC(=O)Cc2c(F)cccc2Cl)cc1OC	21*	11%	-7%	14%	46	-9%
CN1C[C@H](C(=O)N[C@]2(C)O[C@@]3(O)[C@H]4CCCN4C(=O)[C@H](Cc4ccccc4)N3C2=O)C[C@H]2c3cccc4[nH]cc(c34)C[C@@H]21	.	.	.	.	.	-2%
O=C(Nc1ccc(N2CCN(Cc3ccccc3Cl)CC2)cc1)c1cccnc1	1	17%	2%	3%	-7	9%
O=C(Nc1ccon1)c1ccc(N2CCCCC2)c([N+](=O)[O-])c1	45*	8%	1%	2%	99*	-2%
CC(C)[C@H](NC(=O)c1ccccc1)C(=O)OCC(=O)Nc1ccc2c(c1)OCCO2	6	-4%	-5%	4%	-5	0%
CCOC(=O)COc1cc(C)c(Cl)cc1C(=O)c1ccn2nc(-c3ccc(OC)cc3)cc2n1	.	.	-2%	.	.	.
Cc1c(Cl)cccc1NC(=O)CN1C(=O)c2ccccc2Sc2ncccc21	.	.	-5%	.	.	.
O=C(CCN1C(=O)c2ccccc2Sc2ncccc21)Nc1ccc(F)cc1	.	.	-1%	.	.	.
COc1cc(C(=O)Nc2ccc3nc(SCc4ccccc4)sc3c2)cc(OC)c1OC	.	.	1%	.	.	.
COc1ccccc1N=Nc1ccc(O)c2ncccc12	62*	?	-14%	-1%	90*	?
COCCN(C(=S)Nc1ccccc1C)C(C)c1ccco1 (configuration not stated)	-2	0%	-7%	-2%	15	1%
COc1ccc(Cl)cc1NC(=O)Cn1cc(C(=O)c2ccncc2)c(=O)c2cc(C)ccc21	.	.	-6%	.	.	.
Cc1cc(=O)[nH]c(N/N=C/c2cc(C)n(-c3ccccc3)c2C)n1	34*	4%	-2%	-21%	95*	-12%
O=C(CCc1ccccc1)c1c(O)cc(O)cc1O	+	4%	-1%	-5%	6	-10%
Cc1cc2nc(-c3ccccc3O)[nH]c2cc1C	.	-15%	-10%	.	.	.
COc1ccccc1C(=O)Nc1ccc2nc(SCC(=O)N3CCCC3)sc2c1	.	.	9%	.	.	.
O=C(NC1CCCC1)C1CCCN1C(=O)Nc1ccccc1 (configuration not stated)	-4	22%	-4%	-4%	-13	1%
O=C(OCC(=O)N1N=C(c2ccc(Cl)cc2)CC1c1ccco1)c1cccnc1 (configuration not stated)	.	-6%	?	.	.	.
O=C(COc1ccc(Cl)cc1)NCC(c1ccco1)S(=O)(=O)c1ccc(Cl)cc1 (configuration not stated)	.	.	-18%	.	.	.
COc1ccc(-c2csc(NC(=O)C3CC(=O)N(c4ccc5c(c4)OCCO5)C3)n2)cc1 (configuration not stated)	24*	8%	0%	5%	14	-6%
CC(C)c1ccc(OCc2ccc(C(=O)N(C)C)o2)cc1	65*	16%	0%	0%	151*	-3%
Nc1ccc(C(=O)N/N=C/c2sc(N3CCOCC3)nc2-c2ccccc2)cc1	15	7%	2%	4%	21	-1%
SMILES	CHX counter	RE007 growth inh	Tb PYK inh	LmPK inh	Shiga toxin inh	Giardia FBPA inh
CSCCC1NC(=O)N(CC(=O)N2CCc3ccccc3C2)C1=O (configuration not stated)	.	-5%	0%	.	.	.
CNC(=O)c1ccc(-c2ccc(Cl)c(Cl)c2)s1	42*	-15%	-5%	8%	66*	2%
N#CC1=C(N)Oc2c(ccc3ccccc23)C1c1ccsc1 (configuration not stated)	20*	2%	3%	4%	57*	?
Cc1cccc(N=C2NC(=O)/C(=C/c3cccn3C)S2)c1C	3	-11%	-2%	-2%	14	-11%
CN(C)c1ccc(/C=C/c2nc3ccccc3c(=O)[nH]2)cc1	34*	.	-27%	-16%	39*	8%
Cc1ccc(C(=O)NCC(=O)NC23CC4CC(CC(C4)C2)C3)cc1	37*	18%	-3%	-4%	69*	.
CCOC(=O)c1ccc(NC(=O)c2ccco2)cc1	42*	?	1%	-1%	107*	0%
O=C1OCC/C1=C\OCCCO/C=C1\CCOC1=O	-2	-3%	3%	1%	-4	0%
COc1ccc(-c2nc3cc(NC(=O)c4ccc(C)cc4)ccc3o2)cc1Cl	.	.	0%	.	.	.
CCC1CN(C(=O)N2CCC(C(=O)NCCN(CC)CC)CC2)c2ccccc2O1 (configuration not stated)	.	.	-1%	.	.	.
COc1ccc(-c2coc3cc(O)ccc3c2=O)cc1OC	34*	5%	-1%	-3%	34	3%
COC(=O)c1ccc(CNC(=O)c2cc(COc3cncc(Cl)c3)on2)cc1	17	-5%	10%	-13%	-10	.
CC1CCc2nc(NC(=O)c3ccc(N4C(=O)CCC4=O)cc3)sc2C1 (configuration not stated)	13*	23%	2%	1%	35*	.
Cc1ccccc1OCc1nc2c3cnn(-c4ccccc4Br)c3ncn2n1	.	.	-6%	.	.	.
O=C(NNC(=O)c1cccs1)c1ccc(Br)cc1	18*	-3%	1%	2%	40	5%
Cc1nn(C)c(C)c1S(=O)(=O)Nc1ccc2c(c1)OCO2	15	-7%	1%	2%	32	-10%
Cc1ccccc1-c1nnc(-c2ccccc2C)o1	23*	3%	-1%	-18%	42*	-2%
O=C(Cc1ccc2c(c1)OCCO2)Nc1cc(C(F)(F)F)ccc1N1CCOCC1	.	4%	-4%	.	.	.
COc1ccc(C2CC(c3cccs3)n3nc(N)nc3N2)cc1 (configuration not stated)	7.4*	3%	-12%	3%	23*	2%
O=C(Cn1cnc2sc(-c3ccccc3)cc2c1=O)N1CCOCC1	-3	-3%	-11%	-2%	-11	1%
O=C(c1cc2ccccn2n1)N1CCC2(CC1)OCCO2	6	-9%	2%	-2%	-6	3%
COc1cccc(NC(=O)n2ncc3c(C)cccc32)c1	32*	?	-22%	-27%	54*	-4%
Cc1ccc(CSc2ncnc3c2cnn3-c2ccc(C)cc2)cc1	15*	10%	-5%	-1%	8	2%
CSc1ccccc1NC(=O)COc1ccccc1C	27*	-20%	1%	-12%	47*	6%
O=C(Nc1ccc(NC(=O)C2CC2)nc1)c1ccccn1	18*	-14%	-27%	14µM*	62*	-24%
FC(F)(F)c1ccc(-c2noc(-c3ccccc3Br)n2)cc1	.	.	-1%	.	.	.
